# Measurements published in PubChem BioAssay (NCI).
# About 79,000 compounds went through this panel and 15% of them were active in at least one assay; those are over-represented in the sample as a whole. Values without a mark were called inactive. Calls of active or inactive are those of the source. No stated cut-off is given here; in the data, active means growth inhibition above about 70%; inactive means the rest.
# Columns and labels:
# [1] = NCI Yeast Anticancer Drug Screen. Data for the rad50 strain (AID 155);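 further: 0% = growth of vehicle-only cultures of the same strain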; conditions: S. cerevisiae rad50 strain growth inhibition, stronger effect = higher value
# Summary of the method: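 Compounds were tested on a yeast strain with an engineered DNA damage repair alteration; the reported value is growth inhibition normalised to vehicle treatment.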
# [2] = NCI Yeast Anticancer Drug Screen. Data for the mec2-1 strain (AID 157); conditions: S. cerevisiae mec2-1 strain, stronger effect = higher value
# Summary of the method: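 Strain: mec2-1 (DNA repair/cell cycle alteration). Compound exposure, then growth measured; inhibition expressed relative to vehicle.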
# [3] = NCI Yeast Anticancer Drug Screen. Data for the sgs1 mgt1 strain (AID 161);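 further: 0% = growth of cultures given vehicle only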; conditions: S. cerevisiae sgs1 mgt1 strain, stronger effect = higher value
# Summary of the method: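 Mutant yeast exposed to compound; growth scored against vehicle-only wells.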
# [4] = NCI Yeast Anticancer Drug Screen. Data for the cln2 rad14 strain (AID 165);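 further: 0% = growth equal to vehicle treated cultures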; conditions: S. cerevisiae cln2 rad14 strain, stronger effect = higher value
# Summary of the method: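 Compounds are applied to the cln2 rad14 yeast strain, and growth is then compared with that of vehicle-treated cultures to give inhibition.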
# [5] = NCI Yeast Anticancer Drug Screen. Data for the bub3 strain (AID 167); conditions: S. cerevisiae bub3 mutant strain, stronger effect = higher value
# Summary of the method: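 Growth of a checkpoint-deficient yeast mutant is measured after compound exposure. Values represent inhibition relative to vehicle.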
# [6] = NCI Yeast Anticancer Drug Screen. Data for the mlh1 rad18 strain (AID 175); conditions: S. cerevisiae mlh1 rad18 strain growth inhibition, stronger effect = higher value
# Summary of the method: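 Read-out is yeast growth inhibition, calculated against vehicle-only controls. The compound was applied to a strain engineered with DNA damage repair alterations.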
# [7] = at 5.0 µM (retest, dose inferred, filed as 0.5)
# [8] = at 50.0 µM (retest, dose inferred, filed as 5.0)
Compound,"growth inhibition [1, 7]","growth inhibition [1, 8]",growth inhibition ([1]; at 50.0 µM),"growth inhibition [2, 7]","growth inhibition [2, 8]",growth inhibition ([2]; at 50.0 µM),"growth inhibition [3, 7]","growth inhibition [3, 8]",growth inhibition ([3]; at 50.0 µM),"growth inhibition [4, 7]","growth inhibition [4, 8]",growth inhibition ([4]; at 50.0 µM),"growth inhibition [5, 7]","growth inhibition [5, 8]",growth inhibition ([5]; at 50.0 µM),"growth inhibition [6, 7]","growth inhibition [6, 8]",growth inhibition ([6]; at 50.0 µM)
CNc1cc(SC)nc(N)n1,3%,-7%,89.7% (active),-2%,-3%,94.3% (active),1%,-9%,92.8% (active),-1%,0%,91.8% (active),-1%,-1%,75.4% (active),0%,-4%,95% (active)
Clc1ccc([O][In]([O]c2ccc(Cl)cn2)[O]c2ccc(Cl)cn2)nc1,1%,1%,68.2%,8%,8%,72% (active),-1%,-1%,56%,-4%,-4%,38.9%,-26%,-26%,48.2%,-5%,-5%,53.8%
O=[N+]([O-])c1c(C=Nc2ccccc2)oc(-c2c(O)ccc3ccccc23)c1-c1c(O)ccc2ccccc12,1%,2%,98.7% (active),-13%,-11%,98.7% (active),-7%,-4%,98.8% (active),-30%,-26%,98.5% (active),3%,3%,98.8% (active),-2%,-1%,98.8% (active)
CS(=O)(=O)n1c(C(O)c2ccccc2)nc2ccccc21 (configuration not stated),-4%,4%,8.95%,10%,-1%,17.8%,2%,8%,3.1%,-82%,-1%,27.8%,5%,38%,5.6%,0%,1%,14.2%
CC(=O)Sc1ccc(Br)cc1,0%,73% (active),45.3%,3%,52%,36.9%,3%,60%,34.9%,-1%,40%,-2.05%,1%,68%,60.3%,-2%,76% (active),71.2% (active)
COc1ccc2cc(C(=O)CCCC(C)C(=O)O)ccc2c1 (configuration not stated),0%,-9%,74.6% (active),-9%,-11%,-7.85%,0%,38%,2.85%,-3%,-22%,-48%,-4%,-9%,3.55%,-12%,-4%,2.95%
Cc1ccc(OCC2CO2)c(Br)c1 (configuration not stated),11%,66%,78.2% (active),1%,19%,5.95%,15%,71% (active),49.6%,4%,15%,-44.6%,-1%,1%,-13.2%,17%,84% (active),24.1%
CC(NCCO)c1ccc2ccccc2c1 (configuration not stated),0%,8%,2.15%,3%,-4%,-13.2%,-10%,-6%,2.3%,3%,-3%,30.7%,3%,-1%,-14.9%,-1%,8%,-3.8%
Cc1ccc(S(=O)(=O)Nn2c(S)c(C#N)c(-c3ccc([N+](=O)[O-])cc3)c(C#N)c2=O)cc1,25%,59%,49.6%,8%,35%,46.6%,24%,78% (active),72.3% (active),43%,43%,29.8%,45%,65%,54.6%,19%,46%,59%
CCN(CC)c1c(C(=O)/C=C/c2ccc(OC)cc2)c(-c2ccccc2)nn(C)c1=O,17%,17%,78.1% (active),8%,8%,72.5% (active),5%,5%,69%,9%,9%,77% (active),-4%,-4%,71.3% (active),8%,8%,70.2% (active)
CC(=O)Oc1c2ccccc2c(C)c2c1ccc1ccccc12,65%,93% (active),96% (active),84% (active),92% (active),95% (active),89% (active),93% (active),96% (active),49%,92% (active),94.2% (active),37%,93% (active),96.7% (active),91% (active),90% (active),91.8% (active)
CCCCCOC(=O)C1C(=O)CC(c2ccccc2)C1c1ccccc1 (configuration not stated),1%,79% (active),92.2% (active),-1%,63%,16.6%,-4%,67%,56.1%,0%,76% (active),63.9%,-5%,72% (active),45.5%,0%,85% (active),68.6%
O=[N+]([O-])c1cc(I)cc(/C=N/NS(=O)(=O)c2ccc(F)cc2)c1O,16%,36%,84.2% (active),12%,31%,77.7% (active),19%,47%,89.5% (active),0%,15%,77.8% (active),3%,17%,53%,17%,45%,93% (active)
CCOP(=O)(OCC)C(=C1C=C(C(C)(C)C)C(=O)C(C(C)(C)C)=C1)P(=O)(OCC)OCC,2%,97% (active),98.2% (active),-15%,99% (active),96.8% (active),0%,89% (active),98.8% (active),-4%,99% (active),97.2% (active),5%,99% (active),97.2% (active),-12%,98% (active),96.8% (active)
CCCCCCCCCCCCCCCCn1cc(C(O)CN(C)C)c2ccccc21 (configuration not stated),-4%,98% (active),32.2%,-1%,99% (active),99.1% (active),-1%,98% (active),49.5%,-3%,89% (active),98.3% (active),-4%,98% (active),39.6%,-2%,98% (active),94.9% (active)
CC1(c2ccc3ccccc3c2)C(C#N)(C#N)C1(C#N)C#N,87% (active),92% (active),91.4% (active),94% (active),94% (active),92% (active),97% (active),96% (active),88% (active),62%,93% (active),83.2% (active),96% (active),93% (active),91.2% (active),97% (active),93% (active),87.7% (active)
CCN1CCC(O)(/C=C/c2ccccc2C)C(C(=O)/C=C/c2ccccc2C)C1 (configuration not stated),8%,84% (active),94.4% (active),-2%,74% (active),98.2% (active),3%,83% (active),99.4% (active),-2%,54%,92.2% (active),8%,83% (active),98.5% (active),4%,93% (active),99.5% (active)
Cc1ccc(C)c(NC(=O)/C(=N\NC(N)=S)C(C#N)c2ccccc2)c1 (configuration not stated),5%,13%,-14.3%,6%,6%,12.8%,2%,12%,15.6%,-1%,-4%,28%,10%,2%,5.75%,1%,6%,69.2%
Cc1cccc(N2CCN(CC(O)COc3ccc4ccccc4c3)CC2)c1 (configuration not stated),-6%,-7%,80.7% (active),13%,18%,72.1% (active),-3%,12%,97.7% (active),-4%,-6%,60.1%,-5%,4%,41.1%,26%,28%,90% (active)
